The list is not random: actives were taken first. Their share in the collection is about 19%.
ELG1 DNA repair – qHTS screen for small molecules that inhibit ELG1-dependent DNA repair in human embryonic kidney (HEK293T) cells expressing luciferase-tagged ELG1 | HEK293T ELG1-luciferase reporter, luminescence, 16 h; DNA damage induced by 5-fluorouridine | Potency, µM (doses to about 46.1 µM), hits mostly inhibitors | 2.3% of 330,000 active; note: nearly all actives have a fitted effect of over 55% in size
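5-Fluorouridine DNA damage + compound/DMSO, 2,000 cells/well, 16 h, 37 °C/5% CO2. ONE-Glo, 30 min RT, luminescence. Readout = decrease in reporter signal.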
DT40 TDP1 no CPT – qHTS for Inhibitors of human tyrosyl-DNA phosphodiesterase 1 (TDP1): qHTS in cells in absence of CPT; 15% of 420,000 active; DT40 Tdp1-/- hTDP1 cells, no CPT, ATP luminescence, 48 h; Potency, µM (titrated, usually from 46.2 µM), hits mostly inhibitors; note: nearly all actives have a fitted effect of over 55% in size
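Camptothecin absent (DMSO only). Human TDP1-complemented DT40 knockout cells, 400 cells/well, 37 °C for minimum 48 hr; ATP measured via CellTiter-Glo, 30 min dark incubation, luminescence.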
HT1080-NT tox – qHTS for induction of synthetic lethality in tumor cells producing 2HG: qHTS for the HT-1080-NT fibrosarcoma cell line | HT-1080-NT fibrosarcoma viability, CellTiter-Glo ATP luminescence, 48 h | Potency, µM (titrated, usually from 46.1 µM), hits mostly cytotoxic | AID 686970, 2013 | 1.6% of 360,000 active;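 note: NT is the 2HG producing partner of a matched IDH1 knockdown line; nearly all actives have a fitted effect of over 55% in size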
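Read-out is CellTiter-Glo luminescence after 10 minutes at room temperature, following 48 hours' compound treatment of HT-1080-NT cells (750 cells/well, RPMI, 5% FBS, 37 degrees C).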
TDP1 cell CPT – qHTS for Inhibitors of human tyrosyl-DNA phosphodiesterase 1 (TDP1): qHTS in cells in presence of CPT; chicken DT40 Tdp1-/-;hTDP1 cells + 20 nM CPT, ATP luminescence, 48 h; Potency, µM (series often up to 46.2 µM), usual class: inhibitors; 12% of 420,000 active; note: nearly all actives have a fitted effect of over 55% in size
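Chicken DT40 Tdp1-/- cells complemented with human TDP1, 400 cells/well, exposed to compounds plus 20 nM camptothecin for at least 48 h at 37 C; viability read as ATP content by CellTiter-Glo luminescence.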
HT1080 IDH1KD tx – qHTS for induction of synthetic lethality in tumor cells producing 2HG: qHTS for the HT-1080-IDH1KD cell line | Potency, µM (doses to about 46.1 µM), actives largely listed as cytotoxic | 2% of 360,000 active | HT-1080 IDH1 knockdown viability, ATP luminescence, 48 h
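Cytotoxicity counter-line: IDH1KD HT-1080, 48 h, CellTiter-Glo. Curves classed by r2, magnitude and activity.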
IL-1B inflam inh – qHTS for Inhibitors of Inflammasome Signaling: IL-1-beta AlphaLISA Primary Screen. THP-1 LPS/ATP IL-1B secretion, AlphaLISA, 16 h; hits give low values. activity change, % at 57.5 µM. 4.7% of 360,000 active. AID 743279, 2014; in the data active = activity change below about -50%; inconclusive = mostly about -30% to -49%
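Secreted IL-1B measured by AlphaLISA bead assay after 16 h compound exposure of THP-1 cells; compounds (final up to 57.5 uM) added 1 h before LPS (250 ng/mL) and ATP (1.25 mM) stimulation; lower signal means less secretion.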
Numbers stand for hits. Unless noted, calls come from the whole dose curve; as a rule, active = well fitted curve in the direction sought with a large enough effect; inconclusive = small, poorly fitted or top-dose-only effect, or another doubt; inactive = no such curve, though single readings can be large; an effect the other way counts as inactive or inconclusive.

Results for CCn1c(NCc2ccccc2NS(=O)(=O)c2ccc(C)cc2)nc2ccccc21 ?
ELG1 DNA repair: inactive; DT40 TDP1 no CPT: 18µM; HT1080-NT tox: inactive; TDP1 cell CPT: 16µM; HT1080 IDH1KD tx: inactive; IL-1B inflam inh: inactive

Results for c1coc(CNc2nc3ccccc3s2)c1 ?
ELG1 DNA repair: inconclusive; DT40 TDP1 no CPT: inactive; HT1080-NT tox: inactive; TDP1 cell CPT: inactive; HT1080 IDH1KD tx: inactive; IL-1B inflam inh: inactive

What do the screens show for `CCN(CCNC(=O)C1CCCN(c2ncnc3c2nc2n3CCCCC2)C1)Cc1ccccc1` (stereo not given)?
ELG1 DNA repair: inactive; DT40 TDP1 no CPT: 25.9µM; HT1080-NT tox: inactive; TDP1 cell CPT: inconclusive; HT1080 IDH1KD tx: inactive; IL-1B inflam inh: inactive

Results for O=C(Nc1ccc(S(=O)(=O)Nc2nccs2)cc1)c1cccc(N2C(=O)c3ccccc3C2=O)c1 ?
ELG1 DNA repair: inactive; DT40 TDP1 no CPT: inactive; HT1080-NT tox: inactive; TDP1 cell CPT: inactive; HT1080 IDH1KD tx: inactive; IL-1B inflam inh: inactive

How did COCCn1c(SCC(=O)Nc2ccccc2)nc2c(oc3ccccc32)c1=O do in these assays?
ELG1 DNA repair: inconclusive; DT40 TDP1 no CPT: inconclusive; HT1080-NT tox: inactive; TDP1 cell CPT: inactive; HT1080 IDH1KD tx: inactive; IL-1B inflam inh: inactive

Results for C[C@@H]1CC(=O)NN=C1c1ccc(NN=C(C#N)C#N)cc1 ?
DT40 TDP1 no CPT: 9.44µM; TDP1 cell CPT: 10.6µM

How did CN(C(=O)c1cc(COc2ccc(F)c(F)c2)on1)C1CCOC1 (stereo not given) do in these assays?
ELG1 DNA repair: inactive; DT40 TDP1 no CPT: inactive; HT1080-NT tox: inactive; TDP1 cell CPT: inconclusive; HT1080 IDH1KD tx: inactive; IL-1B inflam inh: inactive

Results for CCCCCCN1CC(=O)N2Cc3[nH]c4ccccc4c3C[C@H]2C1=O ?
ELG1 DNA repair: inactive; DT40 TDP1 no CPT: inconclusive; HT1080-NT tox: inactive; TDP1 cell CPT: inactive; HT1080 IDH1KD tx: inactive; IL-1B inflam inh: -58

What do the screens show for `CC1(Cc2ccc(C(F)(F)F)o2)C(=O)Nc2cc(-c3ccc(F)cc3F)ccc21` (stereo not given)?
DT40 TDP1 no CPT: 4.6µM; HT1080-NT tox: inconclusive; TDP1 cell CPT: inconclusive; HT1080 IDH1KD tx: inconclusive; IL-1B inflam inh: -64

What do the screens show for `O=C(c1ccc(C(F)(F)F)cc1)N1CCC(=O)N(C(COCc2ccccc2)Cc2ccccc2)CC1` (stereo not given)?
ELG1 DNA repair: inconclusive; DT40 TDP1 no CPT: 21µM; HT1080-NT tox: inactive; TDP1 cell CPT: 21µM; HT1080 IDH1KD tx: inactive; IL-1B inflam inh: -55

Results for CC(C)(C)C(=O)COc1ccccc1[N+](=O)[O-] ?
ELG1 DNA repair: inactive; DT40 TDP1 no CPT: inconclusive; HT1080-NT tox: inactive; TDP1 cell CPT: 14.6µM; HT1080 IDH1KD tx: inactive; IL-1B inflam inh: inactive

Results for Cc1cccc(NC(=O)CCc2c(C)nc3nc(CNC(=O)c4cccc(F)c4)nn3c2C)c1 ?
DT40 TDP1 no CPT: inactive; TDP1 cell CPT: inactive

Results for O=C(O)c1ccc(S(=O)(=O)c2ccc3c(c2)C(=O)N(c2ccccc2[N+](=O)[O-])C3=O)cc1 ?
ELG1 DNA repair: inactive; DT40 TDP1 no CPT: inactive; HT1080-NT tox: inactive; TDP1 cell CPT: inactive; HT1080 IDH1KD tx: inactive; IL-1B inflam inh: inactive

How did Cc1cc(N)n2nc(-c3ccccc3)cc2n1 do in these assays?
ELG1 DNA repair: inconclusive; DT40 TDP1 no CPT: inconclusive; HT1080-NT tox: inconclusive; TDP1 cell CPT: inactive; HT1080 IDH1KD tx: inconclusive; IL-1B inflam inh: -72

Results for CCOC(=O)C1=C(N)n2c(s/c(=C/c3ccccc3)c2=O)=C(C(=O)OCC)C1c1ccccc1 (stereo not given) ?
ELG1 DNA repair: inactive

How did CC1(c2ccc(NC(=O)c3ccccc3F)cc2)CC1(Cl)Cl (stereo not given) do in these assays?
ELG1 DNA repair: inconclusive; DT40 TDP1 no CPT: inconclusive; HT1080-NT tox: inactive; TDP1 cell CPT: inconclusive; HT1080 IDH1KD tx: inactive; IL-1B inflam inh: inactive

What do the screens show for `CCNc1ncc2nc(-c3ccc(Cl)cc3)c(=O)n(CCC#N)c2n1`?
DT40 TDP1 no CPT: inactive; TDP1 cell CPT: inactive

What do the screens show for `COCCCOc1cc(C[C@@H](C[C@H](N)[C@@H](O)C[C@H](C(=O)NCC(C)(C)C(N)=O)C(C)C)C(C)C)ccc1OC`?
DT40 TDP1 no CPT: inactive; TDP1 cell CPT: inactive

How did CC(=O)O[C@H]1CC(C)(C)C(=C=C/C(C)=C/C=C/C(C)=C/C=C/C=C(C)/C=C/C=C(\C)C(=O)C[C@@]23O[C@]2(C)C[C@@H](O)CC3(C)C)[C@](C)(O)C1 do in these assays?
ELG1 DNA repair: inactive; DT40 TDP1 no CPT: inconclusive; HT1080-NT tox: inactive; TDP1 cell CPT: 26µM; HT1080 IDH1KD tx: inactive; IL-1B inflam inh: -63

How did CN(C)c1ncc2ncc(=O)n(C3CC3)c2n1 do in these assays?
DT40 TDP1 no CPT: inactive; TDP1 cell CPT: inconclusive

How did Cc1ccc(-c2cc(C(=O)NCc3ccccn3)c3ccccc3n2)cc1C do in these assays?
ELG1 DNA repair: inconclusive; DT40 TDP1 no CPT: 7.3µM; HT1080-NT tox: inconclusive; TDP1 cell CPT: inconclusive; HT1080 IDH1KD tx: inconclusive; IL-1B inflam inh: inactive

Results for COc1cnc(-c2ccccn2)nc1Sc1c(Cl)cccc1Cl ?
ELG1 DNA repair: inconclusive; DT40 TDP1 no CPT: 0.92µM; HT1080-NT tox: 16µM; TDP1 cell CPT: 0.65µM; HT1080 IDH1KD tx: 7.9µM; IL-1B inflam inh: inactive

How did N#C/C(=C\c1cccc(F)c1)c1nc(-c2cc3ccccc3oc2=O)cs1 do in these assays?
DT40 TDP1 no CPT: inactive; TDP1 cell CPT: inactive

How did COC(=O)c1ccc(-n2c(/C=C\c3cccc(Br)c3)nc3ccccc3c2=O)cc1 do in these assays?
DT40 TDP1 no CPT: 2.9µM; TDP1 cell CPT: 5.2µM

What do the screens show for `CCOC(=O)c1sc2nc(CC(=O)OC)nc(NCCN(CC)CC)c2c1C`?
ELG1 DNA repair: inactive; DT40 TDP1 no CPT: inactive; HT1080-NT tox: inactive; TDP1 cell CPT: inactive; HT1080 IDH1KD tx: inactive; IL-1B inflam inh: inactive

How did CC(=O)Nc1ccc(S(=O)(=O)NCCC(=O)OCc2ccc([N+](=O)[O-])cc2)cc1 do in these assays?
ELG1 DNA repair: inactive; DT40 TDP1 no CPT: 16µM; HT1080-NT tox: inactive; TDP1 cell CPT: 13µM; HT1080 IDH1KD tx: inactive; IL-1B inflam inh: inactive

Results for COc1ccc(/C=C2\SC(=S)N(CC(=O)NC3C=CS(=O)(=O)C3)C2=O)cc1 (stereo not given) ?
ELG1 DNA repair: inactive; DT40 TDP1 no CPT: 3.7µM; HT1080-NT tox: inactive; TDP1 cell CPT: 6.5µM; HT1080 IDH1KD tx: inactive; IL-1B inflam inh: inactive

Results for O=C(CN1C(=O)COc2ccccc21)N1CCN(C2CCCCC2)CC1 ?
ELG1 DNA repair: inactive; DT40 TDP1 no CPT: inactive; HT1080-NT tox: inactive; TDP1 cell CPT: inactive; HT1080 IDH1KD tx: inactive; IL-1B inflam inh: inactive
